High-throughput results: PubChem, National Center for Advancing Translational Sciences (NCATS)
HT1080-NT tox: kills 2HG-producing HT-1080-NT fibrosarcoma cells; HT-1080-NT fibrosarcoma viability, CellTiter-Glo ATP luminescence, 48 h; Potency, µM (top dose mostly 46.1 µM), inactives show top-dose activity, negative = less viability, hits mostly cytotoxic; actives 1.6% (n = 360,000); AID 686970;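 further: NT is the 2HG producing partner of a matched IDH1 knockdown line; 0% = DMSO-treated cells and -100% = media-only wells without cells; nearly all actives have a fitted effect of over 55% in size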
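Toxicity toward the 2HG-producing NT line was scored as %Activity, normalised to DMSO and no-cell wells, from CellTiter-Glo luminescence after 48 hours' treatment.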
HT1080 IDH1KD tx: toxicity to HT-1080 IDH1 knockdown cells (counter line); HT-1080 IDH1 knockdown viability, ATP luminescence, 48 h; Potency, µM (highest dose often 46.1 µM), without a hit: at the top dose activity, negative = toxicity, actives largely listed as cytotoxic; actives 2% (n = 360,000);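 further: 0% = DMSO wells and -100% = cell-free medium wells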
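Luminescent ATP read-out (CellTiter-Glo, 10 min at room temperature) after 48 h compound exposure at 37 °C gave viability of IDH1-knockdown HT-1080 cells. Activity was normalised to DMSO and cell-free wells, then fitted as concentration-response curves.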
ATXN2 expr inh: reduces ATXN2 reporter expression in HEK-293 cells; Potency, µM (series often up to 57 µM), inactives show at the highest dose activity change, negative = inhibition, hits mostly inhibitors; HEK-293 ATXN2-luciferase reporter, luminescence, 24 h; actives 0.72% (n = 360,000); further: on the % scale 0 is the no-effect control and ±100 the full control effect; nearly all actives have a fitted effect of over 55% in size
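ATXN2-luciferase reporter cells (luciferase flanked by upstream and downstream ATXN2 gene portions) were treated 24 h at 37 °C with compounds at up to 57 uM. SteadyGlo luminescence gave expression; GF-AFC fluorescence gave viability.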
KB-V1 cytotox: kills drug-selected multidrug resistant KB-V1 cells. KB-V1 MDR cells viability, CellTiter-Glo, 72 h. actives 3.4% (n = 400,000). Potency, µM (top dose mostly 46.1 µM), hits mostly cytotoxic. AID 1347076; further: on the % scale 0 is the no-effect control and ±100 the full control effect; nearly all actives have a fitted effect of over 60% in size
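Drug-selected KB-V1 cells, grown in DMEM lacking phenol red with 10% FBS, receive compound titrations; after three days at 37 degrees C, surviving cell ATP is quantified by CellTiter-Glo luminescence and responses normalized and curve-fitted.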
S2 tox: viability counter-screen for ATXN expression inhibitors. S2 cells (HEK-293 line with an ATXN2-luciferase reporter) viability, CellTiter-Fluor protease fluorescence, 24 h. AID 651635. actives 0.49% (n = 400,000). Potency, µM (highest dose often 56.7 µM), usual class: cytotoxic; further: nearly all actives have a fitted effect of over 40% in size
KB-3-1 tox: KB-3-1 parental cell cytotoxicity; KB-3-1 viability, CellTiter-Glo ATP luminescence, 72 h; Potency, µM (doses to about 46.1 µM), actives largely listed as cytotoxic; actives 1.4% (n = 400,000); further: on the % scale 0 is the no-effect control and ±100 the full control effect; nearly all actives have a fitted effect of over 60% in size
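KB-3-1 parental drug-naive adenocarcinoma cells in DMEM/10% FBS, incubated 72 h at 37 C with pin-transferred compounds across a concentration series. Viability by CellTiter-Glo luminescence; concentration-response curves fitted after normalization.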
* hit, by the source's call; [ ] = another dose, or the depositor's remark. Most compounds without a hit are left out; they make up all but 6.2% or so of the library. The call rests on the fitted dose curve; in most records, active means well fitted curve in the direction sought with a large enough effect; inconclusive means small, poorly fitted or top-dose-only effect, or another doubt; inactive means no such curve, though single readings can be large; an effect the other way counts as inactive or inconclusive. Potency means the concentration at half of the fitted maximal effect.

COc1ccc2[nH]cc(CCN3C(=O)CCC3=O)c2c1 was read as HT1080-NT tox 17.5%, HT1080 IDH1KD tx 20.1%, ATXN2 expr inh -0.5%, KB-V1 cytotox inconclusive, S2 tox inactive and KB-3-1 tox inactive.
Screening Cc1ccc(C)c(S(=O)(=O)N2CCN(c3ncccn3)CC2)c1 returned HT1080-NT tox 18.4µM*, HT1080 IDH1KD tx inconclusive, ATXN2 expr inh -18.7%, KB-V1 cytotox inconclusive, S2 tox inactive and KB-3-1 tox inconclusive.
For O=C(NNc1ccccc1)C(CCO)C(=O)NNc1ccccc1 the results were HT1080-NT tox 7.31µM*, HT1080 IDH1KD tx 6.51µM*, ATXN2 expr inh -29.3%, KB-V1 cytotox inactive, S2 tox inactive and KB-3-1 tox inactive.
For CC(Sc1nc2cc([N+](=O)[O-])ccc2n1-c1ccc(F)cc1)C(=O)NCc1ccc2c(c1)OCO2 (centres undefined) the results were HT1080-NT tox -1.5%, HT1080 IDH1KD tx -11.6%, ATXN2 expr inh -5.7%, KB-V1 cytotox 5.8µM*, S2 tox inconclusive and KB-3-1 tox inactive.
For COc1ccccc1NC(=O)N(Cc1ccco1)Cc1cc2cc(C)cc(C)c2[nH]c1=O the results were HT1080-NT tox inconclusive, HT1080 IDH1KD tx inconclusive, ATXN2 expr inh -37.5%, KB-V1 cytotox 18.4µM*, S2 tox inconclusive and KB-3-1 tox inconclusive.
Screening C(/Oc1ccccc1)=C1\Nn2c(nnc2-c2cc(-c3ccccc3)n[nH]2)S1 returned KB-V1 cytotox inactive and KB-3-1 tox inconclusive.
Screening COc1cccc(NC(=O)c2ccc(CN3CCN(c4ccccc4)CC3)cc2)c1 returned HT1080-NT tox -24.0%, HT1080 IDH1KD tx inconclusive, KB-V1 cytotox inconclusive and KB-3-1 tox 8.91µM*.
O=c1c2ccccc2n(Cc2c(F)cccc2Cl)c(=O)n1Cc1ccccc1 was read as ATXN2 expr inh 6.5%, KB-V1 cytotox inactive, S2 tox inactive and KB-3-1 tox inactive.
Screening O=c1[nH]c(SCc2cccc(F)c2)nc2c1CCCC2 returned HT1080-NT tox -2.0%, HT1080 IDH1KD tx 1.2%, ATXN2 expr inh -12.1%, KB-V1 cytotox 14.6µM*, S2 tox inactive and KB-3-1 tox inactive.
C=C(C)COc1ccc(-c2[nH]ncc2Oc2ccccc2OC)c(O)c1 was read as HT1080-NT tox inconclusive, HT1080 IDH1KD tx -4.0%[9.24 µM], ATXN2 expr inh -21.8%, KB-V1 cytotox inactive, S2 tox inconclusive and KB-3-1 tox inactive.
For CC(=O)N1c2ccccc2CC1C(=O)N1CCN(c2cccc(Cl)c2)CC1 (centres undefined) the results were ATXN2 expr inh 2.6%, KB-V1 cytotox inactive, S2 tox inactive and KB-3-1 tox inactive.
O=C(COC(=O)c1cc(-c2ccccc2)nc2c(Cl)cccc12)c1ccc(F)cc1 was read as ATXN2 expr inh -0.8%, KB-V1 cytotox inactive, S2 tox inactive and KB-3-1 tox inactive.
For S=C1SCN(Cc2ccccn2)CN1Cc1ccco1 the results were HT1080-NT tox inconclusive, HT1080 IDH1KD tx 15.8µM*, ATXN2 expr inh inconclusive, KB-V1 cytotox inconclusive, S2 tox inconclusive and KB-3-1 tox inactive.
`CC(=O)c1ccc(N2C(=O)C3C(C2=O)C(C(=O)c2ccc(Cl)cc2)N2CCCC32)cc1` (centres undefined) gave HT1080-NT tox 16.4µM*, HT1080 IDH1KD tx inconclusive, ATXN2 expr inh 36.7%, KB-V1 cytotox inconclusive, S2 tox inactive and KB-3-1 tox inconclusive.
`O=C(Nc1ccc(-c2nc3ccccc3[nH]2)cc1)c1ccc2c(c1)OCO2` gave HT1080-NT tox inconclusive, HT1080 IDH1KD tx inconclusive, ATXN2 expr inh -28.3%, KB-V1 cytotox inactive, S2 tox inconclusive and KB-3-1 tox inactive.
`CCOC(=O)c1sc(NC(=O)Nc2ccccc2Cl)cc1C` gave HT1080-NT tox -10.9%, HT1080 IDH1KD tx -6.5%, ATXN2 expr inh -15.0%, KB-V1 cytotox 20.6µM*, S2 tox inconclusive and KB-3-1 tox inconclusive.
`COc1cccc(CNc2nccn(-c3cc(C)cc(C)c3)c2=O)c1` gave ATXN2 expr inh 9.6%, KB-V1 cytotox inconclusive, S2 tox inactive and KB-3-1 tox inactive.
CCCCC(O)(CCCC)C(=O)NN(C(=O)OCC)c1ccccc1 was read as HT1080-NT tox 12.4%, HT1080 IDH1KD tx 16.8%, ATXN2 expr inh 3.9%, KB-V1 cytotox 13µM*, S2 tox inactive and KB-3-1 tox inactive.
For COc1cccc(Nc2ncnc3c2cnn3-c2cccc(C)c2)c1 the results were HT1080-NT tox -2.3%, HT1080 IDH1KD tx -14.9%, ATXN2 expr inh 29.2%, KB-V1 cytotox 20.6µM*, S2 tox inactive and KB-3-1 tox inactive.
CCOc1cccc(C2c3c(oc4cc(C)c(C)cc4c3=O)C(=O)N2c2nc(C)c(C)s2)c1 (centres undefined) was read as ATXN2 expr inh 10.2%, KB-V1 cytotox inactive, S2 tox inactive and KB-3-1 tox inactive.
`CN(C)c1cccc(-c2ncnc(N3CCC(C(N)=O)CC3)n2)c1` gave KB-V1 cytotox inactive and KB-3-1 tox inactive.
Screening COCc1c(C(=O)Nc2ccc(C)c(S(=O)(=O)N3CCOCC3)c2)oc2ccccc12 returned HT1080-NT tox 6.4%, HT1080 IDH1KD tx -1.8%, ATXN2 expr inh 24.6%, KB-V1 cytotox 4.61µM*, S2 tox inactive and KB-3-1 tox inconclusive.
CCOC(=O)C1CCN(C(=O)c2[nH]c(C(F)(F)F)nc2-c2ccccc2)CC1 was read as HT1080-NT tox 17.5%, HT1080 IDH1KD tx 10.8%, ATXN2 expr inh 7.3%, KB-V1 cytotox inactive, S2 tox inactive and KB-3-1 tox inactive.
Cc1ccc(C)c(N(C(=O)Cn2nnc(-c3cccs3)n2)C(C(=O)NC2CCCC2)c2ccncc2)c1 (centres undefined) was read as HT1080-NT tox 4.5%, HT1080 IDH1KD tx 17.7%, ATXN2 expr inh 1.0%, KB-V1 cytotox inactive, S2 tox inactive and KB-3-1 tox inactive.
O=C1NC(Cc2ccccc2)c2nc3cc(F)c(F)cc3c(=O)n2-c2cc3ccccc3cc21 (centres undefined) was read as HT1080-NT tox inconclusive, HT1080 IDH1KD tx inconclusive, ATXN2 expr inh -31.9%, KB-V1 cytotox inconclusive, S2 tox inconclusive and KB-3-1 tox 14.6µM*.
C/C(=N\NC(=O)c1ccccc1O)c1ccc(NC(=O)Cc2ccccc2)cc1 was read as HT1080-NT tox -1.2%, HT1080 IDH1KD tx 0.4%, ATXN2 expr inh 16.6%, KB-V1 cytotox 16.4µM*, S2 tox inactive and KB-3-1 tox inconclusive.
Screening N#CCCN1CCN(C(=S)c2ccc(-c3cc(Cl)ccc3Cl)o2)CC1 returned HT1080-NT tox -10.6%, HT1080 IDH1KD tx -0.4%, ATXN2 expr inh -14.8%, KB-V1 cytotox 6.51µM*, S2 tox inconclusive and KB-3-1 tox inactive.
